Assay results published in PubChem BioAssay AID1159580 (chemical genetic matrix, 2015).
“And” between values parts separate entries of the source, which are not always exact repeats. Equal values may be shown once. Out of some 5,500 compounds screened, about 2,000 (36%) were called active. Not shown: some 18% with an inconclusive outcome. Cut-off read from the data, not from the text of the source: active = normalized growth mostly below about 0.91 (no sharp cut-off); inconclusive = no clear call, values can overlap the other calls; inactive = mostly above about 0.92. Some of the results follow.

Assay: chemical genetic growth profiling, strain panel (AID 1159580);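 note: tested at 20 µM; growth read once vehicle control cultures reached saturation at 30 °C; 1 = growth at the plate median or of vehicle wells; lower values mean less growth of the strain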
Settings: S. cerevisiae deletion strains, growth OD

Measured: normalized growth

O=c1oc2ccccc2c(O)c1Cc1c(O)c2ccccc2oc1=O
inactive: locus YAL013W, strain DEP1, active compounds read low 1.01 | locus YAL021C, strain ccr4, active compounds read low 0.977 | locus YAL026C, strain drs2, active compounds read low 1.03 | locus YAL030W, strain snc1, active compounds read low 1.02 | locus YBL061C, strain skt5, active compounds read low 1.02 | locus YBR009C, strain hhf1, active compounds read low 1.01 | locus YBR021W, strain FUR4, active compounds read low 1.01 | locus YBR023C, strain chs3, active compounds read low 1.01 | locus YBR171W, strain sec66, active compounds read low 1.01 | locus YBR229C, strain ROT2, active compounds read low 0.998 | locus YBR231C, strain swc5, active compounds read low 1.02 | locus YBR279W, strain paf1, active compounds read low 1 | locus YCL011C, strain gbp2, active compounds read low 1.02 | locus YCL016C, strain dcc1, active compounds read low 1 | locus YCL029C, strain bik1, active compounds read low 0.968 | locus YCL069W, strain vba3, active compounds read low 1.02 | locus YCR088W, strain abp1, active compounds read low 1.02 | locus YDL005C, strain med2, active compounds read low 1.04 | locus YDL035C, strain GPR1, active compounds read low 1.04 | locus YDL040C, strain nat1, active compounds read low 1.03 | locus YDL074C, strain BRE1, active compounds read low 1.02 | locus YDL101C, strain DUN1, active compounds read low 1.01 | locus YDL185W, strain tfp1, active compounds read low 0.962 | locus YDL192W, strain arf1, active compounds read low 0.962 | locus YDR001C, strain nth1, active compounds read low 1 | locus YDR069C, strain doa4, active compounds read low 0.994 | locus YDR101C, strain arx1, active compounds read low 0.984 | locus YDR137W, strain rgp1, active compounds read low 1.03 | locus YDR159W, strain sac3, active compounds read low 0.936 | locus YDR162C, strain NBP2, active compounds read low 1.01 | locus YDR195W, strain ref2 1.01 | locus YDR297W, strain sur2, active compounds read low 1.01 | locus YDR318W, strain mcm21, active compounds read low 0.979 | locus YDR334W, strain swr1, active compounds read low 1.04 | locus YDR335W, strain msn5, active compounds read low 1.02 | locus YDR388W, active compounds read low 0.959 | locus YDR392W, strain spt3, active compounds read low 0.919 | locus YDR502C, strain sam2, active compounds read low 0.982 | locus YEL003W, strain gim4, active compounds read low 1.02 | locus YEL037C, strain rad23, active compounds read low 1.03 | locus YEL061C, strain CIN8 (second series), active compounds read low 1.03 | locus YEL061C, strain CIN8, active compounds read low 0.993 | locus YER015W, strain faa2, active compounds read low 1.01 | locus YER016W, strain bim1, active compounds read low 1.01 | locus YER110C, active compounds read low 0.96 | locus YER111C, strain swi4, active compounds read low 1.01 | locus YER155C, strain BEM2 (second series), active compounds read low 1.02 | locus YER155C, strain BEM2, active compounds read low 0.984 | locus YER167W, strain BCK2, active compounds read low 1.01 | locus YFR010W, strain ubp6, active compounds read low 1.02 | locus YGL078C, strain dbp3, active compounds read low 0.952 | locus YGL086W, strain mad1, active compounds read low 0.996 | locus YGL167C, strain pmr1, active compounds read low 1.01 | locus YGL173C, strain kem1, active compounds read low 1.01 | locus YGL227W, strain vid30, active compounds read low 1 | locus YGL240W, strain doc1, active compounds read low 0.984 | locus YGL248W, strain PDE1, active compounds read low 1.01 | locus YGL253W, strain hxk2, active compounds read low 1.02 | locus YGR078C, strain PAC10, active compounds read low 1.01 | locus YGR135W, strain pre9, active compounds read low 0.959 | locus YGR229C, strain SMI1, active compounds read low 1.02 | locus YGR252W, strain gcn5, active compounds read low 0.95 | locus YHR013C, strain ard1, active compounds read low 1 | locus YHR027C, strain rpn1, active compounds read low 1.01 | locus YHR030C, strain SLT2, active compounds read low 0.993 and 0.907 | locus YHR079C, strain IRE1 (second series), active compounds read low 0.963 | locus YHR079C, strain IRE1, active compounds read low 0.917 | locus YHR094C, strain hxt1, active compounds read low 0.96 | locus YHR129C, strain ARP1, active compounds read low 0.991 | locus YHR142W, strain chs7, active compounds read low 1.08 | locus YHR200W, strain rpn10, active compounds read low 0.98 | locus YIL066C, strain RNR3, active compounds read low 1 | locus YIL073C, strain SPO22, active compounds read low 0.979 | locus YIL125W, strain kgd1, active compounds read low 0.959 | locus YIR030C, strain dcg1, active compounds read low 0.96 | locus YJL092W, strain hpr5, active compounds read low 1.01 | locus YJL095W, strain BCK1 (second series), active compounds read low 1.01 | locus YJL095W, strain BCK1, active compounds read low 0.989 and 0.898 | locus YJL115W, strain asf1, active compounds read low 1.01 | locus YJL129C, strain trk1, active compounds read low 1 | locus YJL134W, strain LCB3, active compounds read low 0.987 | locus YJL154C, strain vps35, active compounds read low 1.02 | locus YJL164C, strain tpk1, active compounds read low 1.03 | locus YJL166W, strain qcr8, active compounds read low 0.995 | locus YJL168C, strain set2, active compounds read low 0.953 | locus YJL187C, strain SWE1 (second series), active compounds read low 1 | locus YJL187C, strain SWE1, active compounds read low 0.991 | locus YJR043C, strain POL32, active compounds read low 1.02
